Bioassay records deposited in PubChem BioAssay by National Center for Advancing Translational Sciences (NCATS).
POLK inh = inhibitors of human DNA polymerase kappa | Potency, µM (top dose mostly 107 µM), without a hit: at the top dose activity, negative = inhibition, actives largely listed as inhibitors | 400,000 tested, 0.53% active | purified Pol kappa, fluorescent DNA synthesis assay, 10 min | Q9UBT6 | AID 588579; note: potency is the fitted concentration of half-maximal effect; % is set by controls: 0 for no effect and ±100 for the full control effect
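Inhibition of 10 nM Pol kappa is measured by a fluorescent read-out at 0 and 10 min following addition of 50 nM substrate (final), with a 15-min room-temperature compound preincubation.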
Pol beta inh = DNA polymerase beta (human) inhibition; P06746; AID 485314; Potency, µM (top dose mostly 114 µM), for the others: at the top dose activity change, negative = inhibition, usual class: inhibitors; 340,000 tested, 1.3% active; Pol beta primer extension/strand displacement, fluorescence kinetic; note: potency is the fitted concentration of half-maximal effect; % is set by controls: 0 for no effect and ±100 for the full control effect
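Human Pol beta at 10 nM; strand-displacement substrate 50 nM final. Compound exposure 15 min at room temperature before start, reaction 10 min at room temperature.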
WRN helicase inh = inhibitors of human WRN helicase; Potency, µM (doses to about 114 µM), inactives show at the top dose activity change, negative = inhibition, actives largely listed as inhibitors; Q14191; WRN helicase unwinding, fluorescent forked duplex, kinetic; 360,000 tested, 0.46% active; note: potency is the fitted concentration of half-maximal effect; % is set by controls: 0 for no effect and ±100 for the full control effect; nearly all actives have a fitted effect of over 55% in size
Target sequence (Q14191 whole entry, looked up): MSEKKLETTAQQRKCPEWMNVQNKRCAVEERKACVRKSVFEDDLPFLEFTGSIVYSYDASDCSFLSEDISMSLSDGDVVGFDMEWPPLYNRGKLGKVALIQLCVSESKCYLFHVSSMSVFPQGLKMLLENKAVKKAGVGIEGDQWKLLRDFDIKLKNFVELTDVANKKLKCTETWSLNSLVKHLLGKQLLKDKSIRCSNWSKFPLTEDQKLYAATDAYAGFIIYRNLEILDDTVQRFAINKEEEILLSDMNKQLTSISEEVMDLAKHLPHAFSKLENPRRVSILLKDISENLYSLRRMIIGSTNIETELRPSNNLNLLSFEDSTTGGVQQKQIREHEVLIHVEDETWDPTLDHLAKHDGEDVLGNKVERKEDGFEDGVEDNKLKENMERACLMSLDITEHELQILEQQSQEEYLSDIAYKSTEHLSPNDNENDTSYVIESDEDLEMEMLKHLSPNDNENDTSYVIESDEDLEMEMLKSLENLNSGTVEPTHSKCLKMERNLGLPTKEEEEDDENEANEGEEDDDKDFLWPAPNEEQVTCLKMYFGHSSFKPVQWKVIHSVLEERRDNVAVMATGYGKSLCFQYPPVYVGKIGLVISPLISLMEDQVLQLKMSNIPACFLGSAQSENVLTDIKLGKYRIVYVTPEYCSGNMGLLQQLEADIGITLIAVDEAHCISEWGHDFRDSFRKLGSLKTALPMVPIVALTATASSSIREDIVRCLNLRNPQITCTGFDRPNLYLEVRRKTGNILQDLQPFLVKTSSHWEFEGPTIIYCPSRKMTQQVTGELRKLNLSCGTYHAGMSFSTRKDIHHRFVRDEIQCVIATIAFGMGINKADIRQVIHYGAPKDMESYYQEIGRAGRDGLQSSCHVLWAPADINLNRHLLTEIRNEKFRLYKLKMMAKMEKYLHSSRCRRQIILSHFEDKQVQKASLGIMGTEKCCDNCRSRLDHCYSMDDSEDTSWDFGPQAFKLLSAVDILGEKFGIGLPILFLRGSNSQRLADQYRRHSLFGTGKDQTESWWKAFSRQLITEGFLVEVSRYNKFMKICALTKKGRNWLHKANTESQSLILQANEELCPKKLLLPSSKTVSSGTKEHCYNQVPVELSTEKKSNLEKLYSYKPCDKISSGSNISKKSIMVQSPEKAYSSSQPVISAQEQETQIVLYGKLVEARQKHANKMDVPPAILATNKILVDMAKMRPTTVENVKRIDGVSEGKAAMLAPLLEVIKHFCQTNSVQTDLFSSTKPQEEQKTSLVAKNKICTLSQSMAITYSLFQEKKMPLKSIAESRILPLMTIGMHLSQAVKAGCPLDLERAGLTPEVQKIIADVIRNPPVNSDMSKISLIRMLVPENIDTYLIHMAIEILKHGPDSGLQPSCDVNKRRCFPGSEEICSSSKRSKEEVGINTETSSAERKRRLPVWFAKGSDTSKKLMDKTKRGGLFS
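Primary qHTS, 1536-well format. 20 nM WRN + compound, 15 min RT; start with 100 nM forked fluorophore/quencher duplex, 2 mM ATP (final); kinetic read ex 525/em 598 nm.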
POLH inh = DNA polymerase eta (human) inhibition | Q9Y253 | recombinant Pol eta, fluorescent DNA replication assay | Potency, µM (highest dose often 114 µM), for inactives: at the top dose activity change, negative = inhibition, hits mostly inhibitors | 390,000 tested, 1.2% active | AID 588591; note: potency is the fitted concentration of half-maximal effect; % is set by controls: 0 for no effect and ±100 for the full control effect
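Pol eta (10 nM) was preincubated with compounds for 15 min at room temperature, after which fluorescent replication substrate (50 nM final) was added to start the reaction. Fluorescence was read kinetically at 0 and 10 min.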
PI5P4K alpha inh = inhibitors of human PI5P4K alpha; P48426; PI5P4Kalpha enzyme, ADP-Glo luminescence, 60 min; active compounds read low; max response, %; 330,000 tested, 1.2% active; active = max response of -50% or lower; inconclusive = between -30% and -50%; inactive = -30% or higher; note: value at the top dose of about 77 µM; % is set by controls: 0 for no effect and ±100 for the full control effect
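qHTS, 1536-well: enzyme/substrate mix, compound by pin tool, 5 microM ATP final; RT 60 min; ADP-Glo reagents 1 (45 min) then 2 (30 min); luminescence.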
POLI inh = DNA polymerase iota (human) inhibition; AID 588590; Pol iota fluorescent replication assay, 10 min; 390,000 tested, 1% active; Q9UNA4; Potency, µM (titrated, usually from 115 µM), inactives show top-dose activity, negative = inhibition, usual class: inhibitors; note: potency is the fitted concentration of half-maximal effect
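Pol iota at 10 nM preincubated 15 min with compounds at room temperature; reaction started with fluorescent substrate, 50 nM final. Fluorescence read kinetically at 0 and 10 min; buffer-only wells as negative control.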
* marks the source's active call; other numbers are inactive results; ? = inconclusive; / = no result shown; [ ] = remark or other dose. Shown are actives, neighbours in structure and some others; about 2.8% of the full set was active somewhere. Unless noted, calls come from the whole dose curve; as a rule, active = well fitted curve in the direction sought with a large enough effect; inconclusive = small, poorly fitted or top-dose-only effect, or another doubt; inactive = no such curve, though single readings can be large; an effect the other way counts as inactive or inconclusive.

SMILES	POLK inh	Pol beta inh	WRN helicase inh	POLH inh	PI5P4K alpha inh	POLI inh
O=C(C[n+]1csc2ccccc21)c1ccc(O)c(O)c1	25µM*	/	/	/	/	14µM*
O=c1cc(-c2ccc(O)c(O)c2)oc2cc(OC3OC(CO)C(O)C(O)C3O)cc(O)c12 (stereo not given)	0.89µM*	/	/	/	/	/
COc1ccc(C2=Nn3c(nnc3-c3ccccc3F)SC2)cc1OC1CCCC1	50µM*	/	/	-15%	/	-10%
CN(C)C(CNC(=O)CCOc1ccccc1)c1ccco1 (stereo not given)	79µM*	?	-18%	?	-2	32µM*
COc1ccc(NC(=O)/C(Cl)=C(/Cl)S(=O)Cc2ccccc2Cl)cn1 (stereo not given)	-7%	-1%	11µM*	8%	?	?
COc1cccc(N2CC(C(=O)Nc3nnc(SCC(=O)NC4CCCC4)s3)CC2=O)c1 (stereo not given)	-13%	-7%	-36%	?	?	?
O=S1(=O)CCOC[C@H](c2ccccc2)N1Cc1ccc(F)cc1	-16%	/	/	/	/	32%
COc1ccc(CCNC(=O)c2c(O)c3cccc4c3n(c2=O)CC4)cc1	-8%	?	3%	-4%	-81*	10%
O=C(CN1C(=O)N/C(=C\c2ccccc2OCc2ccc(C(=O)O)cc2)C1=O)Nc1ccc(F)cc1	?	79µM*	-19%	-13%	-13	?
CC(NCc1ccc2c(c1)n(C)c(=O)n2C)c1ccccc1 (stereo not given)	-27%	17%	/	-1%	/	-9%
CC(=O)N1CCc2c(sc3c2c(=O)n(-c2cc(Cl)ccc2C)c(=O)n3Cc2ccccc2F)C1	5%	-6%	/	-5%	/	-9%
O=C(Cc1ccc([N+](=O)[O-])cc1)N/N=C/c1ccc([N+](=O)[O-])o1	-34%	-13%	-9%	3%	-19	?
C1=CC2c3ccccc3NC(c3ccncc3)C2C1 (stereo not given)	-19%	11%	-28%	?	-57*	?
Cc1ccc2[nH]c(CSc3nnc(NC(=O)COc4ccc(F)cc4)s3)cc(=O)c2c1	-13%[60.1 µM]	-29%	/	7%	/	?
O=C(Nc1nnc(SCc2ccc(F)cc2)s1)C1Cc2ccccc2CN1C(=O)c1ccco1 (stereo not given)	?	-34%	?	22µM*	?	?
C(=C\c1ccco1)/C=N/n1cnnc1	?	13%	-8%[57.1 µM]	-1%	4	40µM*
Cc1cc2oc(C(=O)Nc3ccc(S(=O)(=O)Nc4ncccn4)cc3)c(C)c2cc1Cl	-17%	-2%	-19%	1%	2	9%
O=C(Nc1nc(-c2cccs2)c(C(=O)C(F)(F)F)s1)c1ccccc1	?	0%	-15%	?	-3	89µM*
COc1ccc(CSCC(=O)N/N=C/c2ccc(OCC(=O)N3CCCCC3)cc2)cc1	-9%	-7%	-8%	2%	/	?
COc1ccc(NC(=O)c2c(NCc3cccc(F)c3)sc3c2CCC3)c(OC)c1	-8%[60.1 µM]	-14%	/	-15%	/	6%
Nn1c(SCC(=O)NCCN2C(=O)CSC2=O)nnc1-c1ccc(OC(F)F)cc1	-16%	/	4%	-5%	-5	-4%
O=C(O)c1cc2c(ccc3ccccc32)oc1=O	/	17%	/	/	/	/
NC(=O)c1sc2nc3c(c(-c4ccco4)c2c1N)CCCC3	-2%	18%	-16%	-7%	8	54%
Cc1ccc(N=C2NC(=O)/C(=C/c3cccn3C)S2)cc1	-17%	-1%	-4%	-5%	-26	?
CCC(=O)NC1=C(Cl)C(=O)C(NC(=O)CC)=C(Cl)C1=O	1%	11%	?	?	-81*	1.8µM*
SMILES	POLK inh	Pol beta inh	WRN helicase inh	POLH inh	PI5P4K alpha inh	POLI inh
CC1=Nc2ccccc2/C1=C/c1sc(=N)n(-c2nccs2)c1O	-15%	-1%	?	-14%	-70*	-5%
O=C(Nc1nnc(C2CC2)s1)C1Cc2ccccc2CN1S(=O)(=O)c1cccs1 (stereo not given)	?	11µM*	-18%[57.1 µM]	7.1µM*	-60*	-73%
COc1ccc(S(=O)(=O)N2CCN(c3ccc(Cl)c(Cl)c3)CC2)c2ccccc12	-7%	-12%	/	0%	/	-12%
COc1cccc(C=C2SC(=S)NC2=O)c1	-4%	/	?	12%	-60*	-17%
O=C1[C@H](Cc2ccccc2)NC/C=C\C[C@H](c2ccc(Cl)cc2)N1Cc1ccc(Cl)cc1	-22%	/	/	/	/	7%
CCCC[n+]1c(/C=C/c2ccc(N(C)C)cc2)sc2ccccc21	?	/	/	/	/	50µM*
CCOC(=O)c1c(C)[nH]c(C)c1S(=O)(=O)N1CCCC(C(=O)Nc2ccc(C)c(N(C)C)c2)C1 (stereo not given)	13%	28%	/	-9%	/	22%
CC(C)(C)c1cc(C(C)(C)C)c2oc(=O)c(-c3nc4ccc(C(=O)O)cc4[nH]3)cc2c1	2%[60.1 µM]	-3%	/	-20%	/	4%
O=c1cc(/N=C/c2coc3c(ccc4ccccc43)c2=O)[nH]c(=S)[nH]1	?	22µM*	-4%	?	-75*	?
Cc1nnc(SCc2ccc(CSc3nnc(C)c(=O)[nH]3)cc2)[nH]c1=O	-11%	?	-11%[11.6 µM]	79µM*	-16	?
COc1cc(OC)c2ccc(=O)oc2c1C(CC(=O)N1CCCC(C)C1)c1ccc2c(c1)OCO2 (stereo not given)	?	40µM*	-19%	40µM*	?	?
COc1ccc(CCNC(=O)C2(c3cccs3)CCOCC2)cc1	-12%[60.1 µM]	6%	/	-3%	/	?
COc1ccc(-c2cc(=O)c3c(C)cc(O)cc3o2)cc1	?	/	?	?	-3	20µM*
Cc1ccccc1NC(=O)c1nc(S(C)(=O)=O)ncc1N(Cc1ccco1)Cc1sccc1C	-2%	-1%	/	-19%	/	13%
COc1ccc(-n2c(-c3ccc(Cl)cc3Cl)n[nH]c2=S)c(OC)c1	0%	49%	79µM*	-19%	-64*	57%
CCOC(=O)c1cc(S(=O)(=O)N2CCN(c3ccc(C)cc3C)CC2)[nH]n1	-11%[60.1 µM]	1%	/	2%	/	-20%
CCN(CC)S(=O)(=O)c1cccc(C(=O)N/N=C/c2cccc(O)c2O)c1	-42%	8%	?	-5%	-13	20µM*
O=C(C=Cc1ccccc1Cl)c1ccccc1	-17%	/	-15%	?	2	?
